Hits are enriched below; roughly 7.7% of the tested compounds scored in any of these assays.
HCMV inh – inhibitors of human cytomegalovirus; activity change, negative = inhibition, % at 57.5 µM; hit rate 4.5% among 410,000; HFF cells, HCMV-luciferase reporter, 72 h; active compounds read low; in the data active = activity change below about -60%; inconclusive = no clear call, values can overlap the other calls; inactive = above about -39%
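Steps: HFFs plated, 16 h 37C; compounds added; HCMV-luciferase added to MOI 1 PFU/cell; 72 h 37C; OneGlo reagent, 5 min room temperature; luminescence read, normalized to controls.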
Sm TGR inh – inhibitors of Schistosoma mansoni thioredoxin glutathione reductase | Q962Y6 | purified TGR, DTNB reduction, TNB absorbance 405 nm | Potency, µM (doses to about 114 µM), actives largely listed as inhibitors | hit rate 3% among 360,000 | AID 485364; note: nearly all actives have a fitted effect of over 60% in size
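TGR 20 nM + NADPH 100 uM (dispensed conc.), cpd preinc 15 min RT; start with NADPH (500 uM addition) then DTNB (15 mM addition). Kinetic TNB absorbance, 405 nm filter. Four-parameter Hill fit across titration.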
Giardia FBPA inh-1 – blocks Giardia fructose-bisphosphate aldolase activity; purified Giardia FBPA; Potency, µM (highest dose often 59.6 µM), most hits filed as inhibitors; hit rate 0.71% among 290,000; AID 2451; note: nearly all actives have a fitted effect of over 55% in size
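Giardia FBPA (40 nM reagent) was preincubated 10 min at RT with compound (up to 57.5 uM final), then substrate plus GAPDH/TPI/NAD/arsenate coupling system with diaphorase/resazurin was added; resorufin fluorescence (525/598 nm) was read after 20 min.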
TbPYK inhibitor – T. brucei pyruvate kinase inhibition; Q57TT1; TbPYK enzyme, Kinase-Glo Plus ATP luminescence, 45 min; Potency, µM (series often up to 76.8 µM), actives largely listed as inhibitors; hit rate 0.12% among 410,000; AID 624173; note: nearly all actives have a fitted effect of over 50% in size
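Activity of T. brucei pyruvate kinase was followed by Kinase-Glo Plus luminescence after the enzyme reacted 45 min at room temperature with 130 uM ADP (final) and substrate. Test compounds were added before ADP at multiple concentrations.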
FMDV antiviral – blocks foot and mouth disease virus; FMDV antiviral cell-based qHTS; Potency, µM (doses to about 57.9 µM), most hits filed as inhibitors; hit rate 1.2% among 410,000; AID 1159524; calls by dose curve; tested in HEK293T cells; note: read-out not given here; nearly all actives have a fitted effect of over 45% in size
RE007 growth inh – less growth of the S. pombe RE007 Vpr strain; S. pombe RE007 Vpr strain, BacTiter-Glo ATP luminescence, 24 h; Potency, µM (titrated, usually from 92.2 µM), hits mostly inhibitors; hit rate 0.21% among 360,000; AID 651644; active = well fitted falling curve with a large enough effect; inconclusive = small, poorly fitted or top-dose-only effect; inactive = no such curve, though single readings can be large or run the other way; note: nearly all actives have a fitted effect of over 50% in size
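Fission yeast strain RE007, carrying one chromosomally integrated HIV-1 vpr copy, was seeded at OD 0.01 in PMG+AL medium with 23 nL pinned compound. After 24 h at 30 °C and 99% humidity, viability was read by BacTiter-Glo luminescence.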
Giardia growth – blocks growth of Giardia lamblia trophozoites | shares compounds with Giardia FBPA inh-1 | Giardia lamblia trophozoite growth inhibition | Potency, µM (doses to about 57.5 µM), usual class: inhibitors | hit rate 5% among 1,500 | AID 2785;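 note: trophozoites exposed to compound for 48 h at 37 °C; nearly all actives have a fitted effect of over 70% in size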
Mammal cell tox – counter-screen for Giardia aldolase inhibitors: mammalian cell toxicity; hit rate 4% among 1,500; AID 2786; shares compounds with Giardia FBPA inh-1; Potency, µM (highest dose often 57.5 µM), hits mostly inhibitors; mammalian cell viability counter-screen, qHTS;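 note: Chinese hamster ovary cells used as mammalian cytotoxicity surrogate; viability measured as cellular ATP by luminescence; compound exposure lasted 48 h before reading; nearly all actives have a fitted effect of over 60% in size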
Giardia FBPA inh-2 – confirmation of Giardia fructose-bisphosphate aldolase inhibitors. shares compounds with Giardia FBPA inh-1. purified Giardia aldolase enzyme activity, qHTS. Potency, µM (series often up to 57.5 µM), most hits filed as inhibitors. hit rate 5% among 1,500; note: nearly all actives have a fitted effect of over 45% in size
Rabbit aldolase – selectivity test for Giardia aldolase inhibitors: rabbit aldolase. hit rate 4% among 1,500. Rabbit muscle FBPA enzyme inhibition, selectivity counter-screen. Potency, µM (titrated, usually from 57.5 µM), actives largely listed as inhibitors. shares compounds with Giardia FBPA inh-1. AID 2794; note: nearly all actives have a fitted effect of over 60% in size
Target sequence (P00883 whole entry, looked up): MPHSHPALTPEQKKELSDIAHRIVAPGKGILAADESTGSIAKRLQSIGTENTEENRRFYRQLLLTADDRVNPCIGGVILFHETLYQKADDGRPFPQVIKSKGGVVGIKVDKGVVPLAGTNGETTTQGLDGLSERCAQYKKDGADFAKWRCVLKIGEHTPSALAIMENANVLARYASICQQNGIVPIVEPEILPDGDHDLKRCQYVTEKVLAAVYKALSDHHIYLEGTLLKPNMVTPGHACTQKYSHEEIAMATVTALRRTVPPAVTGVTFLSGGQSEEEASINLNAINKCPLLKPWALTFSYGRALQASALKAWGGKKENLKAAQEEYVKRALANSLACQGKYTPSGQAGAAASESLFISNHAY
GAPDH counter – counter-screen for Giardia aldolase inhibitors: GAPDH coupling enzyme | shares compounds with Giardia FBPA inh-1 | GAPDH coupling enzyme counterscreen, biochemical, qHTS | Potency, µM (highest dose often 57.5 µM), usual class: inhibitors | hit rate 6% among 1,500 | AID 2795; note: nearly all actives have a fitted effect of over 55% in size
Of the large screens only hits and unclear results are named; the others gave an inactive call (follow-up assays come after a bar, where shown); [ ] = another dose, or the depositor's remark. Unless noted, calls come from the whole dose curve; as a rule, active = well fitted curve in the direction sought with a large enough effect; inconclusive = small, poorly fitted or top-dose-only effect, or another doubt; inactive = no such curve, though single readings can be large; an effect the other way counts as inactive or inconclusive.

COc1ccc(CN2CCN(Cc3ccccc3F)CC2)cc1	HCMV inh inconclusive, Giardia FBPA inh-1 15.8µM | Giardia growth inactive | Mammal cell tox inactive | Giardia FBPA inh-2 inactive | Rabbit aldolase inactive | GAPDH counter inactive
CCOc1ccc(-n2c(SCC(=O)Nc3ccc(CC)cc3)nc3n[nH]c(C)c3c2=N)cc1	none
Cc1ccccc1NC(=O)C1CCN(S(=O)(=O)c2c(C)noc2/C=C/c2ccco2)CC1	none (no result: Giardia FBPA inh-1, RE007 growth inh)
NNC(=O)c1ccc(O)cc1O	none
CC(=O)CC(=O)NC1C2CC3CC(C2)CC1C3 (stereo not given)	Sm TGR inh inconclusive
Cc1ccc(N2CCN(C(=O)CCS(=O)(=O)c3cc4c(cc3Cl)NC(=O)CO4)CC2)c(C)c1	FMDV antiviral inconclusive (no result: Giardia FBPA inh-1, RE007 growth inh)
COc1ccc(/C=N\N2CCN(Cc3ccccc3Cl)CC2)cc1	Giardia FBPA inh-1 15.8µM, RE007 growth inh inconclusive | Giardia growth inactive[10.4 µM] | Mammal cell tox inactive | Giardia FBPA inh-2 inactive | Rabbit aldolase inactive | GAPDH counter inactive
S=c1nc[nH]c2c1ncn2C1CCCO1 (stereo not given)	Giardia FBPA inh-1 2.5µM | Giardia growth inactive | Mammal cell tox 32µM | Giardia FBPA inh-2 inactive | Rabbit aldolase inactive | GAPDH counter inactive
CCOC(=O)N1CCN(C(=O)CCCn2c(=S)[nH]c3ccsc3c2=O)CC1	Giardia FBPA inh-1 15.8µM | Giardia growth inactive[10.4 µM] | Mammal cell tox inactive | Giardia FBPA inh-2 inactive | Rabbit aldolase inactive | GAPDH counter inactive
COc1cccc(C(=O)N2CCN(Cc3ccccc3Br)CC2)c1	Giardia FBPA inh-1 16µM | Giardia growth inactive[10.4 µM] | Mammal cell tox inactive | Giardia FBPA inh-2 inactive | Rabbit aldolase inactive | GAPDH counter inactive
Cc1cccn2c(=O)c3cc(C(=O)NCCc4ccccc4)c(=N)n(CCCn4ccnc4)c3nc12	none
C=CCc1cc(OC)ccc1OCCCCn1cncn1	Sm TGR inh inconclusive, Giardia FBPA inh-1 32µM | Giardia growth inconclusive | Mammal cell tox inactive | Giardia FBPA inh-2 inactive | Rabbit aldolase inactive | GAPDH counter inactive
Nc1ccc(C2(c3ccc(N)cc3)c3ccccc3C(=O)c3ccccc32)cc1	none (no result: Sm TGR inh, Giardia FBPA inh-1)
Cc1oc(-c2ccccc2F)nc1CS(=O)(=O)CC(=O)NC1CCCC(C)C1C (stereo not given)	FMDV antiviral inconclusive (no result: Giardia FBPA inh-1)
COc1ccc(CN2CCC(N3CC(C)OC(C)C3)CC2)c(OC)c1 (stereo not given)	Giardia FBPA inh-1 inconclusive | Giardia growth inactive | Mammal cell tox inactive | Giardia FBPA inh-2 inactive | Rabbit aldolase inactive | GAPDH counter inactive
Cc1nnc(N/N=C\c2ccc(-c3cccc(C(=O)O)c3)o2)n1N	Giardia FBPA inh-1 8.9µM | Giardia growth inactive | Mammal cell tox inactive | Giardia FBPA inh-2 inconclusive | Rabbit aldolase inconclusive | GAPDH counter inconclusive
CCc1ccc(Nc2n[n+](-c3ccccc3)c(-c3ccc(N(CC)CC)cc3)s2)cc1	HCMV inh -93.1, Giardia FBPA inh-1 25.1µM, FMDV antiviral inconclusive | Giardia growth inactive | Mammal cell tox inconclusive | Giardia FBPA inh-2 inactive | Rabbit aldolase inactive | GAPDH counter inactive
C/C(=N\NC(=O)c1ccc(Cl)c(Cl)c1)c1ccccn1	HCMV inh -99, Giardia FBPA inh-1 inconclusive, RE007 growth inh inconclusive | Giardia growth inactive | Mammal cell tox 2.9µM | Giardia FBPA inh-2 inactive | Rabbit aldolase inactive | GAPDH counter inactive
Cc1oc2ncn(C)c(=O)c2c1C(=O)NCCCN1CCCCC1C (stereo not given)	none (no result: Giardia FBPA inh-1, RE007 growth inh)
COc1ccc(-c2nc(CS(=O)(=O)CC(=O)NC3CCCCCC3)c(C)o2)cc1	Sm TGR inh inconclusive (no result: Giardia FBPA inh-1)

Screening results from PubChem BioAssay.
